High-throughput results from PubChem.
Mtb betalactam: beta-lactam sensitization of Mtb H37Rv; M. tuberculosis H37Rv growth with meropenem, percent inhibition; inhibition, % at 25 µM; 330,000 tested, 0.27% active; AID 434955; call rule not given here;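 further: growth measured after seven days incubation then overnight dye step; 0% = bacteria only wells and 100% = bacteria with antibiotic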
FBA Mtb inh: Mtb fructose-bisphosphate aldolase inhibition; purified M. tuberculosis FBA, fluorescence read-out; inhibition, % at 1 µM; 360,000 tested, 2.3% active; AID 588726;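 further: 0% = vehicle and 100% = reference inhibitor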
Rv3671c protease: inhibitors of M. tuberculosis serine protease Rv3671c; P9WHR9; inhibition, % at 5.96 µM; 320,000 tested, 0.048% active; AID 2606; in the data active means inhibition above about 38%;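 further: extracellular domain of Rv3671c used as enzyme; 0% = enzyme with DMSO and 100% = no enzyme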
Target sequence (P9WHR9 whole entry, looked up, the tested form may be a part): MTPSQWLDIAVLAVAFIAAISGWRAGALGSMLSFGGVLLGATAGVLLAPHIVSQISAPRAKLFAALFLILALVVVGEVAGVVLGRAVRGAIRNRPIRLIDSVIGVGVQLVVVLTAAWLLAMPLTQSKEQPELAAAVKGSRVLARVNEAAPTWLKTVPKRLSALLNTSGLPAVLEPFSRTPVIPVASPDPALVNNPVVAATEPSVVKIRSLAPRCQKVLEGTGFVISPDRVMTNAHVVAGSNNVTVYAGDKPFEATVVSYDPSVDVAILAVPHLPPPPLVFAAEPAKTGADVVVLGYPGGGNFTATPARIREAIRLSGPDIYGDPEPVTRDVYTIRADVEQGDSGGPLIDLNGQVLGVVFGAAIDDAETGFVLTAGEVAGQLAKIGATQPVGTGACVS
FadD28 FP inh: inhibitors of Mycobacterium tuberculosis FadD28 bisubstrate binding | FadD28 bisubstrate probe binding, fluorescence polarization | inhibition, % at 12.5 µM | 360,000 tested, 0.22% active | AID 588549; in the data active means inhibition above about 8.5%, passing the limit was not always enough
Mtb UGM inh: Mtb UDP-galactopyranose mutase inhibition; P9WIQ1; purified UGM, fluorescence polarization probe displacement; inhibition, % at 10 µM; 320,000 tested, 0.06% active; AID 504406; in the data active means inhibition above about 10%, passing the limit was not always enough
GDH-TPI counter-1: inhibits GDH-TPI coupling enzymes, artifact for Mtb FBA screen. GDH-TPI coupled enzyme counterscreen, NADH absorbance. inhibition, % at 4.8 µM. 360,000 tested, 1.2% active; in the data active means inhibition above about 30%;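 further: 0% = DMSO wells and 100% = wells lacking the enzyme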
Mtb FBA confirm: Mtb FBA inhibition, confirmed; 5,600 tested, 78% active; inhibition, % at 1 µM; AID 651616; purified M. tuberculosis FBA, fluorescence read-out; shares compounds with FBA Mtb inh;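 further: 0% = vehicle wells and 100% = reference inhibitor wells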
GDH-TPI counter-2: inhibits GDH-TPI coupling enzymes, flagging Mtb FBA hits | AID 652141 | inhibition, % at 1 µM | 5,600 tested, 81% active | shares compounds with FBA Mtb inh | GDH-TPI coupled enzyme counterscreen, fluorescence; in the data active means inhibition above about 10%
The depositor's hits bear a star; . = no result given; + = active, no number. Most compounds without a hit are left out; they make up all but 3.7% or so of the library. Unless noted, no stated cut-off is given here; in the data, active means inhibition above about 27%; inactive means the rest.

SMILES | Mtb betalactam | FBA Mtb inh | Rv3671c protease | FadD28 FP inh | Mtb UGM inh | GDH-TPI counter-1 | Mtb FBA confirm | GDH-TPI counter-2
OC[C@@H]1CN(Cc2cccc(C(F)(F)F)c2)C[C@H](n2cnc3c(NCc4ccncc4)ncnc32)O1 | . | -1 | . | -3 | . | -4 | . | .
Oc1ccc(-c2nc3ccccn3c2NCc2ccc3c(c2)OCO3)cc1 | 5 | 22 | 5 | -3 | 2 | 13 | . | .
N#Cc1ccc(-c2ccc(OCC(O)Cn3nnc4ccccc43)cc2)cc1 (stereo unspecified) | 22 | 31* | -4 | -4 | -1 | 3 | + | +
COCCCn1c(=N)c(C(N)=S)cc2c(=O)n3cccc(C)c3nc21 | -1 | 73* | 13 | -7 | -1 | 10 | 57* | 42*
Cn1c(=O)c2cc(NC(=S)NC3CC3)ccc2n1Cc1cccc(C(F)(F)F)c1 | . | 30* | . | 0 | . | 8 | 121* | 80*
COc1ccc(C(=O)N/N=C/c2ccc(OC(=O)c3ccccc3)cc2)cc1 | 58 | -4 | -2 | 2 | 2 | 13 | . | .
CCOc1ccc(NC(=S)Nc2cccc3ccccc23)cc1 | 74 | 58* | 0 | 0 | -1 | -2 | 82* | 73*
CCCCn1c(NC(=O)c2ccco2)c(C(=O)OCC)c2nc3ccccc3nc21 | 17 | 80* | -207 | -6 | 0 | 25 | 2 | 1
CC1(C(=O)NS(=O)(=O)c2ccc(F)cc2F)CCN1C(=O)C1(c2ccc(Cl)cc2)CCC1 (stereo unspecified) | . | -1 | . | -4 | . | 14 | . | .
COc1ccc(-c2[nH]c(-c3cc(OC)c4c(c3)OCO4)nc2-c2ccccc2)cc1 | 73 | 61* | -10 | -3 | 2 | 15 | + | +
COC(=O)C1CCN(C(=O)c2cc(-c3ccco3)nc3ccccc23)CC1 | 6 | 109* | -2 | -2 | 0 | 22 | 54* | 43*
COc1ccc(-c2c(C)oc3c(CN4CCCC(C)C4)c(O)ccc3c2=O)cc1OC (stereo unspecified) | . | 39* | . | -1 | . | 18 | 0 | -2
O=C(c1cc(-c2ccco2)nc2ccccc12)N1CCN(Cc2ccccc2)CC1 | 1 | 50* | -3 | -3 | 0 | 0 | 138* | 148*
CSC[C@H](NC(=O)Cc1c(C)c2cc3c(C)c(C)oc3cc2oc1=O)C(=O)N[C@@H](Cc1ccccc1)C(=O)O | -4 | 6 | 1 | -4 | 4 | 7 | . | .
CCn1cc(C(=O)O)c(=O)c2cc(F)c(N3CCN(S(=O)(=O)c4ccc(NC(C)=O)cc4)CC3)cc21 | 90 | 50* | 7 | -1 | 0 | 12 | -4 | -3
CCCn1c(=N)c(C#N)cc2c(=O)n3cccc(C)c3nc21 | 0 | . | 3 | . | 0 | . | . | .
O=C(Nc1ccccn1)c1ccc(Br)c(S(=O)(=O)N2CCCC2)c1 | -7 | -2 | -6 | 0 | -4 | 4 | . | .
Cc1ccc(-n2c([S-])c(C(=O)NC(C)c3ccccc3)[n+]3ccccc23)cc1 (stereo unspecified) | 1 | 1 | -1 | 0 | -4 | 4 | . | .
Cc1ccccc1-c1nc(CS(=O)(=O)CC(=O)N2CCCCC2)c(C)o1 | -2 | 0 | 4 | -3 | 2 | 1 | . | .
COC(=O)c1cc(C)nc(N)c1C#N | 1 | 108* | -3 | -1 | 1 | 3 | 128* | 82*
COc1cc(/C=C/C(=O)OCC(=O)c2ccc[nH]2)ccc1O | . | 1 | . | -2 | . | 24 | . | .
S=C(NC1CCCC1)N1CCN(C/C=C/c2ccccc2)CC1 | -4 | 3 | -5 | 1 | -1 | 9 | . | .
O=C(O)c1cc(-c2c[nH]c3ccccc23)nc2ccc3ccccc3c12 | -1 | 45* | -6 | 2 | 1 | 18 | + | 136*
COc1cccc2[nH]c3c(N4CCCCC4)ncnc3c12 | -3 | 15 | 2 | -1 | 3 | 11 | . | .
CCCN(CCC)CCNC(=O)c1cc2c(-c3ccc(Cl)cc3)nn(C)c2s1 | 92 | 50* | -12 | -14 | 1 | 11 | 163* | 120*
SMILES | Mtb betalactam | FBA Mtb inh | Rv3671c protease | FadD28 FP inh | Mtb UGM inh | GDH-TPI counter-1 | Mtb FBA confirm | GDH-TPI counter-2
COc1ccc(NC(C)=O)c(C)c1 | -3 | -1 | 6 | -2 | -1 | 7 | . | .
C=C(C)Cn1c2ccc(NC(=S)NCc3ccccc3F)cc2c(=O)n1C | . | 36* | . | 0 | . | 0 | 148* | 106*
CCOC(=O)C1CCc2c(ccc3ccccc23)N1CCC#N (stereo unspecified) | . | 56* | . | 0 | . | -1 | 2 | -4
CCOC(=O)CNc1c(-c2ccc(O)cc2)nc2ccc(Cl)cn12 | 2 | 5 | 6 | 0 | 3 | 16 | . | .
Cc1ccc(S(=O)(=O)c2nc(-c3ccccc3)oc2NCc2cccnc2)cc1 | -11 | -1 | 7 | -3 | 2 | 7 | . | .
COc1ccc(C2/C=C\CC(NS(=O)(=O)c3ccc(C)cc3)CC(=O)N2Cc2ccccc2F)cc1 (stereo unspecified) | . | 1 | . | 0 | . | 5 | . | .
CC(C)C(=O)OCC(=O)Nc1ccc(N=Nc2ccccc2)cc1 | -3 | -1 | 5 | 2 | -1 | 26 | . | .
C=C(C)COc1ccc2c(CC)cc(=O)oc2c1 | -3 | 40* | 5 | -5 | 1 | 1 | 85* | 69*
CCS(=O)(=O)Nc1ccc(C2=NN(C(=O)c3ccco3)C(c3cccc(F)c3)C2)cc1 (stereo unspecified) | 2 | 5 | -20 | -8 | 0 | 24 | . | .
CN1CCc2c1nc1ccccc1c2NC(=O)CN1CCCC1 | 1 | 26 | 2 | 1 | -1 | 7 | . | .
COc1cc(-c2cc(-c3ccc(O)cc3)nc(N)c2C#N)ccc1O | 32 | 5 | -25 | -7 | 2 | 18 | . | .
CCCCn1c(N)c(N(CCOC)C(=O)CN(C)CC(=O)Nc2ccc(Cl)c(Cl)c2)c(=O)[nH]c1=O | 7 | -1 | -5 | -4 | 2 | -1 | . | .
O=C(OCC(=O)N1CCC(Cc2ccccc2)CC1)c1ccccc1O | 94 | -1 | -2 | -2 | -1 | 6 | . | .
CC1CCCCN1Cc1ccc(N)cc1 (stereo unspecified) | 9 | 1 | 2 | -1 | 0 | -7 | . | .
CC(Oc1ccc2ccc(=O)oc2c1)C(=O)N1CCOCC1 (stereo unspecified) | -12 | 42* | -8 | -3 | -2 | 0 | 155* | 122*
c1cnc2nc(-c3ccc4c(c3)OCO4)cn2c1 | -8 | 6 | 6 | 1 | 8 | 16 | . | .
COCCCNC(=O)/C(C#N)=C/c1c(N2CCN(c3ccccc3)CC2)nc2ccccn2c1=O | 0 | 91* | -2 | -1 | 2 | 6 | 112* | 121*
